Measurements taken from PubChem BioAssay (NCATS).
Inconclusive results are not listed. Calls of active or inactive are those of the source. Unless noted, calls come from the whole dose curve; as a rule, active = well fitted curve in the direction sought with a large enough effect; inconclusive = small, poorly fitted or top-dose-only effect, or another doubt; inactive = no such curve, though single readings can be large; an effect the other way counts as inactive or inconclusive.

Assays:
[1] = Identifying Small Molecule Inhibitors of Pancreatic Cancer Stem Cells (SN12C, Adherent) (AID 1259358);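 note: cell survival measured after 48 h of compound exposure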; note: potency is the fitted concentration of half-maximal effect
How it was run: (§1)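 Luminescent ATP readout (CellTiter-Glo) quantifies surviving cells after a 48 h drug incubation. Normalization uses DMSO wells as no inhibition and media-only wells as full inhibition; bortezomib served as positive control.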

[2] = Identifying Small Molecule Inhibitors of Pancreatic Cancer Stem Cells (Panc1, Spheroid) (AID 1259359); conditions: Panc1 spheroid cancer stem cell viability;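 note: potency is the fitted concentration of half-maximal effect; compound exposure lasted 48 h before reading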
How it was run: (§2)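 Cytotoxicity read by CellTiter-Glo luminescence after 48 h compound exposure at 37C; percent activity scaled between DMSO-treated cells and cell-free wells. Spheroid formats used cells pre-formed 14 days in stem cell media on hydrogel.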

[3] = Identifying Small Molecule Inhibitors of Pancreatic Cancer Stem Cells (Panc1, Adherent) (AID 1259362); conditions: viability; note: potency is the fitted concentration of half-maximal effect
How it was run: as §2

[4] = Identifying Small Molecule Inhibitors of Pancreatic Cancer Stem Cells (SN12C, Spheroid) (AID 1259360)
How it was run: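 Viability is scored by CellTiter-Glo luminescence 48 h after dosing, expressed as percent activity against vehicle and no-cell references. Spheroid formats rely on cells cultured 14 days in stem cell media beforehand.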

[5] = Identifying Small Molecule Inhibitors of Pancreatic Cancer Stem Cells (A278, Adherent) (AID 1259361); note: nearly all actives have a fitted effect of over 35% in size
How it was run: as §1

[6] = P-glycoprotein substrates identified in KB-8-5-11 adenocarcinoma cell line, qHTS therapeutic library screen (AID 1346987); note: nearly all actives have a fitted effect of over 65% in size; note: potency is the fitted concentration of half-maximal effect
How it was run: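 Compounds are pinned in dose-response onto KB-8-5-11 cells (500 cells/well, colchicine-free medium) and left 72 h at 37 degree C. CellTiter-Glo luminescence then yields AC50 values.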

[7] = NS1 protein of Zika virus - qHTS assay to identify small molecule inhibitors in human HEK 293 cells (AID 1347053); note: series mostly up to about 46 µM; nearly all actives have a fitted effect of over 55% in size
How it was run: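 Compound-treated (1 h pre-infection) HEK 293 cells infected with ZIKV MR766, MOI = 0.5; after 24 h at 37 C, NS1 read by TR-FRET; data normalized to uninfected and infected controls.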

[8] = qHTS of pediatric cancer cell lines to identify multiple opportunities for drug repurposing: Primary screen for TC32 cells (AID 1347089); note: nearly all actives have a fitted effect of over 60% in size; note: potency is the fitted concentration of half-maximal effect
How it was run: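 Luminescent ATP read-out (CellTiter-Glo) of metabolically active TC32 cells after 48 h exposure. Concentration-response curves came from 11-point (MIPE, 0.78 nM–46 µM) or 8-point (NPC, 0.59 nM–46 µM) primary titrations; follow-up used 11 points.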

[9] = qHTS of pediatric cancer cell lines to identify multiple opportunities for drug repurposing: Primary screen for SJ-GBM2 cells (AID 1347091)
How it was run: (§3)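 Eight- or eleven-point concentration series, 48 h treatment at 37 degrees C in growth media; readout CellTiter-Glo luminescence. Potency and efficacy were taken from the concentration-response curves.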

[10] = qHTS of pediatric cancer cell lines to identify multiple opportunities for drug repurposing: Primary screen for BT-37 cells (AID 1347094); note: potency is the fitted concentration of half-maximal effect
How it was run: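 Readout: CellTiter-Glo luminescence, 48 h treatment. Controls DMSO (neutral) and bortezomib 2.3 µM final (positive). Potency and efficacy taken from primary-screen concentration-response curves.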

[11] = Natriuretic polypeptide receptor (hNpr1) antagonism - Pilot counterscreen GloSensor control cell line (AID 1347045; calls by dose curve; note: potency is the fitted concentration of half-maximal effect)
How it was run: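 Control counterscreen: luciferase cGMP-biosensor HEK293 cells (no Npr1) received compound for 30 min at room temperature after GloSensor substrate loading. Luminescence was measured before and 20 min after soluble guanylyl cyclase activation by 50 uM nitroprusside.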

[12] = target: Atrial natriuretic peptide receptor 1 (Homo sapiens) (UniProt P16066); assay: Natriuretic polypeptide receptor (hNpr1) antagonism - Pilot screen (AID 1347049; calls by dose curve;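 note: HEK293 cells with hNpr1 and GloSensor cGMP luciferase stimulated by 0.1 nM hNppA; agonist-evoked cGMP luminescence read 20 min after hNppA addition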; note: potency is the fitted concentration of half-maximal effect)
Sequence of Atrial natriuretic peptide receptor 1 (Homo sapiens) (P16066 whole entry, looked up): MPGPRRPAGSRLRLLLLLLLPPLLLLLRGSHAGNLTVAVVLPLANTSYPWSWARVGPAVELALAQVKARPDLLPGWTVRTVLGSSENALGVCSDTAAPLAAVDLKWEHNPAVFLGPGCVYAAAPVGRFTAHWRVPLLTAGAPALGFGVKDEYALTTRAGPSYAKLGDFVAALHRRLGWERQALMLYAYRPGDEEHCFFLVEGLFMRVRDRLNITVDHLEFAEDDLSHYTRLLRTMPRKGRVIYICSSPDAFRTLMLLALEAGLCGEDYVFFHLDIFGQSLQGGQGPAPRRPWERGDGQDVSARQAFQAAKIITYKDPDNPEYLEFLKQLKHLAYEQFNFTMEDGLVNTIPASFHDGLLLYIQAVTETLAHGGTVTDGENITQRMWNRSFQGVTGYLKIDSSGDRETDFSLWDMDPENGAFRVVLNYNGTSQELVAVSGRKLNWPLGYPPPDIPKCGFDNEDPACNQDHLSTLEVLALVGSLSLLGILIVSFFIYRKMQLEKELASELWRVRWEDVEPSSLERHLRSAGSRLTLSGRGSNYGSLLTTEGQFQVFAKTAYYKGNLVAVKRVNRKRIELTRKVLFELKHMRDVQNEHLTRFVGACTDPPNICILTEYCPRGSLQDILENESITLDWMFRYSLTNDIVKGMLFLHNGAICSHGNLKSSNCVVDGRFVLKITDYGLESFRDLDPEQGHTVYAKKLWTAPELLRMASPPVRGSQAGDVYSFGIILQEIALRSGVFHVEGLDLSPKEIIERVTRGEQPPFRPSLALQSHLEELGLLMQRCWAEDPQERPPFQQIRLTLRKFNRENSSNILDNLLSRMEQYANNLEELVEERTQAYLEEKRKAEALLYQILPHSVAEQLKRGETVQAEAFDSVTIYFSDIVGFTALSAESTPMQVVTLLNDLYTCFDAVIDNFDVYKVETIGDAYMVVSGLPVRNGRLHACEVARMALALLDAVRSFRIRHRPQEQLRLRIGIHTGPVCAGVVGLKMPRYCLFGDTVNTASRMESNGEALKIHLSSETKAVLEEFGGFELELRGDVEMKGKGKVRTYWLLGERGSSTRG
How it was run: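 Cells expressing receptor plus cGMP biosensor are seeded and incubated overnight at 37C, then loaded with GloSensor reagent (2% final) at room temperature for 2 h. Library compounds go on for 30 min. A pre-read precedes agonist (hNppA, 0.1 nM final) and a 20-min readout.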

[13] = target: Atrial natriuretic peptide receptor 2 (Homo sapiens) (UniProt P20594); assay: Natriuretic polypeptide receptor (hNpr2) antagonism - Pilot subtype selectivity assay (AID 1347050; calls by dose curve; note: potency is the fitted concentration of half-maximal effect)
Sequence of Atrial natriuretic peptide receptor 2 (Homo sapiens) (P20594 whole entry, looked up): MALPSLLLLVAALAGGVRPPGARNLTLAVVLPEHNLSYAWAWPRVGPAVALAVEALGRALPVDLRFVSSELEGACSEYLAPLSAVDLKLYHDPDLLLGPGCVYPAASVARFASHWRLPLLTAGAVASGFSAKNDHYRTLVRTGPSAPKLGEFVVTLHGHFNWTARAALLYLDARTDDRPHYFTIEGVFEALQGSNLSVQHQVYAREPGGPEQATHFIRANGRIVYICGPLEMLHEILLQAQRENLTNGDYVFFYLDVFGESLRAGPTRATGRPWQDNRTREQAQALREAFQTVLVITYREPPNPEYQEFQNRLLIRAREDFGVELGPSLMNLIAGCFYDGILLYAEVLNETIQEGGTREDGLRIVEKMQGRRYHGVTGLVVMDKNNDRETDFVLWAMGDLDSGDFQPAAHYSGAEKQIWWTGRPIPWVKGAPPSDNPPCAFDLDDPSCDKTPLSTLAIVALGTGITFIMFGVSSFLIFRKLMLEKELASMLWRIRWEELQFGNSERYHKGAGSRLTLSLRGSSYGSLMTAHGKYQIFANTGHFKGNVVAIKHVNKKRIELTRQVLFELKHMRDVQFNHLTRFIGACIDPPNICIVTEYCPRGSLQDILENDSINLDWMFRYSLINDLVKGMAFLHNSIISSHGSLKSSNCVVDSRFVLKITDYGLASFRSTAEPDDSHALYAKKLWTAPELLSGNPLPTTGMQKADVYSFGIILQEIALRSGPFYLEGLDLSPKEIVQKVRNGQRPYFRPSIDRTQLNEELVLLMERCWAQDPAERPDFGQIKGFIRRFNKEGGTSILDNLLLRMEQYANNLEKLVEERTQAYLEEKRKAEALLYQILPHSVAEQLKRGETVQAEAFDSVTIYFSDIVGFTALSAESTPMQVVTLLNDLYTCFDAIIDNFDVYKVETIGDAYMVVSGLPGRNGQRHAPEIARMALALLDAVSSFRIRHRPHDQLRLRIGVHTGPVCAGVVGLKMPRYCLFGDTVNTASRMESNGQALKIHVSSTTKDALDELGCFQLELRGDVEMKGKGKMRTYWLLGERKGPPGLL
How it was run: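 Read-out: GloSensor luminescence (CCD imager), baseline vs post-stimulation. HEK293 cells expressing hNpr2; compounds pre-incubated 30-50 min at ambient temperature; hNppC 1 nM final, 20 min.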

[14] = target: T1, Tyrosine-protein phosphatase non-receptor type substrate 1 (Homo sapiens) + Leukocyte surface antigen CD47 (Homo sapiens) (UniProt P78324+Q08722); assay: CD47-SIRPalpha protein protein interaction - LANCE assay qHTS validation (AID 1347057; active = well fitted curve in the direction sought with a large enough effect in the signal ratio, with a control signal flat, not every such curve was filed as active; the % refers to the signal ratio; note: series mostly up to about 38 µM)
T1 sequence (P78324 whole entry, looked up, the tested form may be a part): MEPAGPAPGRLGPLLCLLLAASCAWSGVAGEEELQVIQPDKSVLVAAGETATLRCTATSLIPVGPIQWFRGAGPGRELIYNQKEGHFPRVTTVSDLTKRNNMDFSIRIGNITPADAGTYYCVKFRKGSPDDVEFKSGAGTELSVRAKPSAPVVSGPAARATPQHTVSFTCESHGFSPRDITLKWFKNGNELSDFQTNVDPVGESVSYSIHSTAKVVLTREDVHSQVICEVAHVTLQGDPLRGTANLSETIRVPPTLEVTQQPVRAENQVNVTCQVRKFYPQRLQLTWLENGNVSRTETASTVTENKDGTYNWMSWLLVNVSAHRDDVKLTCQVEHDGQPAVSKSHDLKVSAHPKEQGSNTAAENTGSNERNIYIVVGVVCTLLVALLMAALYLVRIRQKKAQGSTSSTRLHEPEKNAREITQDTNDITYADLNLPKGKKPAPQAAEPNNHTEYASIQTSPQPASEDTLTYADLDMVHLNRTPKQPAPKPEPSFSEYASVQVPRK
T1 sequence (Q08722 whole entry, looked up, the tested form may be a part): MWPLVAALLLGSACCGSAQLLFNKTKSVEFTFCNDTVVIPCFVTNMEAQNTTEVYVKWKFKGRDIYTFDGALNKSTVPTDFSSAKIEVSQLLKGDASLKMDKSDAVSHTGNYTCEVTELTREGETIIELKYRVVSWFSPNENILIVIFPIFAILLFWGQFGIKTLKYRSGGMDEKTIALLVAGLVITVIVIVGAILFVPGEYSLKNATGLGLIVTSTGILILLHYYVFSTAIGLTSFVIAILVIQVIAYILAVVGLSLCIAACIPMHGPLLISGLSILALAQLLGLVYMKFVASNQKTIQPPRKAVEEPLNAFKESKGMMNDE
How it was run: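 Inhibition of soluble CD47/SIRPalpha ectodomain association by titrated compounds, measured as 665/615 nm time-resolved FRET ratio after sequential 30 min room-temperature incubations.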

[15] = target: T1, Tyrosine-protein phosphatase non-receptor type substrate 1 (Homo sapiens) + Leukocyte surface antigen CD47 (Homo sapiens); assay: CD47-SIRPalpha protein protein interaction - HTRF assay qHTS validation (AID 1347058; active = well fitted curve in the direction sought with a large enough effect in the signal ratio, not every such curve was filed as active; the % refers to the signal ratio; note: series mostly up to about 38 µM)
How it was run: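 Soluble extracellular domains (6His-CD47, Avi-tag-biotinylated SIRPalpha) in PBS pH 7.4 with 0.05% IGEPAL CA-630. Compounds were preincubated 30 min at RT with CD47 and anti-His-Eu, then SIRPalpha and SAV-XL665 were added. TR-FRET 665/615 ratio.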

[16] = target: T1, Tyrosine-protein phosphatase non-receptor type substrate 1 (Homo sapiens) + Leukocyte surface antigen CD47 (Homo sapiens); assay: CD47-SIRPalpha protein protein interaction - Alpha assay qHTS validation (AID 1347059);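 note: bead proximity luminescence from CD47 binding SIRPalpha after compound preincubation with SIRPalpha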
How it was run: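 In PBS (pH 7.4) with 0.05% IGEPAL CA-630, compound is preincubated with biotin-Avi-SIRPalpha ectodomain before His-CD47 ectodomain and affinity beads are added. Light-protected room-temperature incubations; AlphaScreen readout.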

[17] = target: Parathyroid hormone/parathyroid hormone-related peptide receptor (Homo sapiens) (UniProt Q03431); assay: qHTS for PTHR1 Agonists: Optimization Screen against the NCGC LOPAC library (AID 1347079);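 note: GloSensor cAMP luminescence in HEK-293 GP2 cells expressing human PTHR1 with IBMX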
Sequence of Parathyroid hormone/parathyroid hormone-related peptide receptor (Homo sapiens) (Q03431 whole entry, looked up): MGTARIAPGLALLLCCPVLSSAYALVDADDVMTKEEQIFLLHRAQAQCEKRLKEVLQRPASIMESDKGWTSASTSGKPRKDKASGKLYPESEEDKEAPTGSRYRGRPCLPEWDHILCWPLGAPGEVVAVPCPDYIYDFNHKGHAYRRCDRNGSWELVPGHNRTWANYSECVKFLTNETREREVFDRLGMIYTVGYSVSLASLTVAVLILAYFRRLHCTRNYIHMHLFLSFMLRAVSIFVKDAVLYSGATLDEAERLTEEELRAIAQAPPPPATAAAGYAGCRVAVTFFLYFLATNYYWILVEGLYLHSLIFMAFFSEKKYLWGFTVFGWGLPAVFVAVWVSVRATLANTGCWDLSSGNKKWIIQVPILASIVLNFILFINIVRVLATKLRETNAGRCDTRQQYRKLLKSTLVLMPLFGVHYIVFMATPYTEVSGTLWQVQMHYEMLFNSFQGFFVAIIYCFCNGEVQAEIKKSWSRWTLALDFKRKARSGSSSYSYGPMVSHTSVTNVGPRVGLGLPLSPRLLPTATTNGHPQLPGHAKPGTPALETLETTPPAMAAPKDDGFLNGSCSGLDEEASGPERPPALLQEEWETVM
How it was run: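 HEK-293 GP2 cells, PTHR1 + GloSensor cAMP; 3000 cells/well, o/n. Luciferin + IBMX 0.5mM each (stock), 1 hr 37C. Cpd titration, 1 hr 37C. Lum after 15 min RT. Ctrl M-PTH(1-15) top 10uM.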

[18] = qHTS of pediatric cancer cell lines to identify multiple opportunities for drug repurposing: Primary screen for A673 cells (AID 1347092); note: nearly all actives have a fitted effect of over 45% in size; note: potency is the fitted concentration of half-maximal effect
How it was run: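 Cell viability of A673 measured by CellTiter-Glo ATP luminescence after 48 hours compound exposure. Dilution series spanned 0.78 nM to 46 µM (MIPE, 11-point) or 0.59 nM to 46 µM (NPC, 8-point); bortezomib 2.3 uM positive control.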

[19] = qHTS of pediatric cancer cell lines to identify multiple opportunities for drug repurposing: Primary screen for DAOY cells (AID 1347090); note: nearly all actives have a fitted effect of over 55% in size; note: potency is the fitted concentration of half-maximal effect
How it was run: as §3

[20] = qHTS of pediatric cancer cell lines to identify multiple opportunities for drug repurposing: Primary screen for SK-N-MC cells (AID 1347093); note: potency is the fitted concentration of half-maximal effect
How it was run: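 Metabolically active cells were quantified by ATP-dependent luminescence (CellTiter-Glo, 15 min at room temperature) following 48 h treatment. Cells had been plated at 500-1,000 per well and settled for 5 h beforehand.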

Measured: Potency

C=CCc1cccc(/C=N/NC(=O)CN2CCN(Cc3ccccc3)CC2)c1O
active: [1] 10.5 µM | [2] 26.4 µM | [3] 4.18 µM

CN1CC(=O)N/C1=N/C(=O)Nc1cccc(Cl)c1
inactive: [1] | [4] | [5]

c1ccc2sc(SSc3nc4ccccc4s3)nc2c1
inactive: [6] | [7] | [8] | [9] | [10]

CN1CCC[C@H]1c1cccnc1
inactive: [11] | [12] | [13]

Nc1nc(Cl)nc2c1ncn2[C@@H]1O[C@H](COP(=O)(O)OP(=O)(O)OP(=O)(O)O)[C@@H](O)[C@H]1O
inactive: [11] | [12] | [13] | [7] | [14] | [15]

CO/N=C(\C(=O)N[C@@H]1C(=O)N2C(C(=O)O)=C(COC(C)=O)CS[C@H]12)c1csc(N)n1
inactive: [11] | [12] | [13] | [7] | [14] | [15] | [16] | [17]

Cc1ccc(O)c(-n2nc3ccccc3n2)c1
inactive: [6] | [8] | [9] | [18] | [10]

Cc1nc2ccccc2n1Cc1ccc(Cl)cc1
active: [6] 4.11 µM | [19] 5.31 µM
inactive: [7] | [9]

CN(C)c1ccc(N=NS(=O)(=O)O)cc1
inactive: [6] | [7] | [8] | [9] | [10]

CN(C)c1ccc(C(=C2C=CC(=[N+](C)C)C=C2)c2ccccc2)cc1
active: [6] 23.1 µM | [8] 0.105 µM | [18] 0.0422 µM | [20] 0.0531 µM | [10] 0.0978 µM

Nc1ccc(O)c([N+](=O)[O-])c1
inactive: [6] | [7] | [19] | [9] | [18] | [10]

CCOc1ccc2nc(S(N)(=O)=O)sc2c1
inactive: [6] | [7] | [8] | [9]

O=C(CS)Nc1ccccc1
inactive: [6] | [7] | [8] | [10]

Cc1ccc(O)c(N=Nc2ccccc2)n1
active: [11] 7.36 µM | [12] 16.9 µM | [13] 10.4 µM

O=C(O)c1ccccc1Nc1cccc(C(F)(F)F)c1
inactive: [6] | [7] | [8] | [9] | [18] | [10]

CSc1nc(N)c2ncn([C@@H]3O[C@H](COP(=O)(O)OP(=O)(O)OP(=O)(O)O)[C@@H](O)[C@H]3O)c2n1
inactive: [11] | [12] | [13] | [7] | [14] | [15] | [16] | [17]

N#C/C(=C\c1ccc(O)c(O)c1)C(=O)c1ccc(O)c(O)c1
inactive: [11] | [12] | [13] | [7] | [14]

NC(=S)c1ccc[n+]([C@@H]2O[C@@H](COP(=O)([O-])OP(=O)(O)OC[C@H]3O[C@@H](n4cnc5c(N)ncnc54)[C@H](OP(=O)(O)O)[C@@H]3O)C(O)C2O)c1 (stereo not given in full)
inactive: [11] | [12] | [13] | [7] | [14] | [15] | [16] | [17]

CN(C)CCn1nnnc1SCC1=C(C(=O)O)N2C(=O)[C@@H](NC(=O)Cc3csc(N)n3)[C@H]2SC1
inactive: [6] | [7] | [8] | [9] | [18] | [20] | [10]

CN(C)c1ccc(/C=C2\C(=O)Nc3ccccc32)cc1
inactive: [7]
active: [11] 4.14 µM | [12] 1.2 µM | [13] 10.4 µM

CC(C(=O)O)c1ccc2c(c1)[nH]c1ccc(Cl)cc12 (stereo not given)
inactive: [6] | [7] | [8] | [9] | [18] | [10]

CN(C)CCCO[C@@H]1[C@H]2OC(C)(C)O[C@H]2O[C@@H]1[C@H](O)CO
inactive: [11] | [12] | [13]

O=C(O)c1cc(=O)c2c(Cl)cc(Cl)cc2[nH]1
inactive: [11] | [12] | [13] | [7] | [14] | [15] | [16]

[O-][n+]1ccccc1SSc1cccc[n+]1[O-]
active: [6] 7.31 µM | [8] 0.325 µM | [18] 0.0731 µM | [20] 0.058 µM | [10] 3.01 µM

COC(=O)C1=C(C)NC(C)=C(C(=O)OC)C1c1cccc(NC(=O)NCCCN2CCC(c3cccc(OC)c3)CC2)c1
inactive: [6] | [14] | [15] | [16]

CN(C)[C@@H]1C(=O)C(C(=O)NCN2CCCC2)=C(O)[C@@]2(O)C(=O)C3=C(O)c4c(O)cccc4[C@@](C)(O)C3C[C@@H]12 (stereo not given in full)
inactive: [6] | [7] | [8] | [9] | [18] | [10]

O=C(O)c1cc(O)c(O)c(O)c1
inactive: [6] | [7] | [8] | [19] | [9] | [20] | [10]
